TDP1 cell CPT: growth inhibition of DT40 Tdp1-/-;hTDP1 cells with camptothecin (screen for TDP1 inhibitors). chicken DT40 Tdp1-/-;hTDP1 cells + 20 nM CPT, ATP luminescence, 48 h. hit rate 12% among 420,000. AID 686979. Potency, µM (doses to about 46.2 µM), for the others: top-dose activity change, negative = growth inhibition, actives largely listed as inhibitors; further: potency means the concentration at half of the fitted maximal effect; nearly all actives have a fitted effect of over 55% in size
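Cell growth measured by CellTiter-Glo luminescence after a minimum 48 h, 37 C compound exposure with 20 nM CPT in Tdp1-knockout DT40 cells stably expressing hTDP1, seeded 400/well; qHTS titration format.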
LDHA block: blocks human lactate dehydrogenase A. P00338. purified LDHA, NADH/diaphorase-resazurin fluorescence; active compounds read low. activity change, % (values are at about 110 or 230 µM). hit rate 0.15% among 480,000. AID 1347041; in the data active means activity change below about -30%; inconclusive means mostly about -25% to -30%;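 further: plate controls were DMSO wells for no effect and wells without enzyme for full effect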
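Resorufin fluorescence (ex540/em590), read at 0 and 20 min after diaphorase/resazurin addition, reports the NADH left after a 5 min room-temperature reaction of 2 nM human LDH5 with 0.06 mM NADH and 0.2 mM pyruvate.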
TDP1 cell noCPT: qHTS for Inhibitors of human tyrosyl-DNA phosphodiesterase 1 (TDP1): qHTS in cells in absence of CPT; DT40 Tdp1-/- hTDP1 cells, no CPT, ATP luminescence, 48 h; hit rate 15% among 420,000; Potency, µM (highest dose often 46.2 µM), for inactives: at the top dose activity change, negative = growth inhibition, actives largely listed as inhibitors; further: potency means the concentration at half of the fitted maximal effect; nearly all actives have a fitted effect of over 55% in size
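Compound effects on proliferation are scored in DT40 Tdp1-/-;hTDP1 cells in the absence of CPT. ATP levels (CellTiter-Glo luminescence) are recorded after a ≥48 hr, 37 °C incubation.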
RORg inh: inhibitors of mouse ROR gamma transcriptional activity. P51450. Drosophila S2 Gal4-RORgamma UAS-luciferase reporter, 20 h. Potency, µM (titrated, usually from 53.6 µM), for the others: at the highest dose activity change, negative = inhibition, usual class: inhibitors. hit rate 5.4% among 310,000. AID 2551; further: potency means the concentration at half of the fitted maximal effect; nearly all actives have a fitted effect of over 60% in size
Target sequence (P51450 whole entry, looked up, the tested form may be a part): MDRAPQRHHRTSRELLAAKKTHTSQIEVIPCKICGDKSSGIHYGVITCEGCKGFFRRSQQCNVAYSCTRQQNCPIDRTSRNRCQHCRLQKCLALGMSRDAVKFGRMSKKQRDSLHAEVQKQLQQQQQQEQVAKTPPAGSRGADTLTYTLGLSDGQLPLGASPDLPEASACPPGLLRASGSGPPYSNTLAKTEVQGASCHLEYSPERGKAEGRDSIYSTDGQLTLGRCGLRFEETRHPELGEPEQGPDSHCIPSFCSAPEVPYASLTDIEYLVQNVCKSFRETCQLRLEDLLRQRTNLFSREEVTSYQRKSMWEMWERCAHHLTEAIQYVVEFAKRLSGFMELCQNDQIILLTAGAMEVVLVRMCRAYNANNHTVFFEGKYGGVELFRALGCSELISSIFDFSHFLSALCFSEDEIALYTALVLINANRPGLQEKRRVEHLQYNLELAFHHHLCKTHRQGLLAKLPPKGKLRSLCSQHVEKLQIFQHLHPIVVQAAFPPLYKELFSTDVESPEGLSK
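Read-out: Photinus luciferase luminescence; inhibitors lower reporter signal. Insect Schneider cells with Gal4-ROR gamma fusion under metallothionein promoter, UAS reporter; 700 uM final copper sulfate induction, 20 hr, ambient temperature.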
IL1B secr inh: blocks inflammasome-driven IL-1 beta release | AID 743279 | activity change, % at 57.5 µM | hit rate 4.7% among 360,000 | THP-1 LPS/ATP IL-1B secretion, AlphaLISA, 16 h; active compounds read low; in the data active means activity change below about -50%; inconclusive means mostly about -30% to -49%
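THP-1 cells pretreated 1 hr with compounds (up to 57.5 uM final), then stimulated with LPS (250 ng/mL final) plus ATP (1.25 mM final); secreted IL-1B measured by AlphaLISA after 16 hr, decreased signal indicating inhibition.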
Gal4-VP16 FLuc: inhibits Gal4-VP16 luciferase reporter, ROR gamma counter-screen. Potency, µM (series often up to 53.6 µM), for the others: top-dose activity, negative = inhibition, actives largely listed as inhibitors. hit rate 3.5% among 310,000. Drosophila S2 Gal4-VP16 UAS-luciferase, luminescence, 20 h;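 further: Gal4-VP16 expression switched on by copper sulfate through the metallothionein promoter; potency means the concentration at half of the fitted maximal effect; nearly all actives have a fitted effect of over 50% in size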
The depositor's hits bear a star; [ ] = remark or other dose. Shown are actives, neighbours in structure and some others; about 18% of the full set was active somewhere. Unless noted, the call rests on the fitted dose curve; in most records, active means well fitted curve in the direction sought with a large enough effect; inconclusive means small, poorly fitted or top-dose-only effect, or another doubt; inactive means no such curve, though single readings can be large; an effect the other way counts as inactive or inconclusive. Unless noted, on the % scale 0 is the no-effect control and ±100 the full control effect.

For COc1ccc(N(CC(=O)Nc2ccc3c(c2)OCCO3)S(=O)(=O)c2cccc(C)c2)cc1 the results were TDP1 cell CPT 26µM*, LDHA block -8, TDP1 cell noCPT inconclusive and IL1B secr inh -9.
Screening CSc1cccc(NC(N)=S)c1 returned TDP1 cell CPT -24%, LDHA block -6, TDP1 cell noCPT inconclusive, RORg inh -41%, IL1B secr inh -14 and Gal4-VP16 FLuc -1%.
`Cc1c(C(=O)OC(C)C#N)oc2ccc(Cl)cc12` (stereo unspecified) gave LDHA block -6.
For NC(CC(=O)O)C(F)(F)F (stereo unspecified) the results were LDHA block 5.
Cc1c(Cl)ccc(S(=O)(=O)N2CCN(C)CC2)c1Cl was read as TDP1 cell CPT -8%, LDHA block -10, TDP1 cell noCPT -23% and IL1B secr inh 2.
O=C(NCCN1C(=O)S/C(=C\c2ccccc2)C1=O)c1cc(S(=O)(=O)N2CCOCC2)c(Cl)cc1Cl was read as TDP1 cell CPT 21µM*, LDHA block -13, TDP1 cell noCPT 4.1µM*, RORg inh 14%, IL1B secr inh -17 and Gal4-VP16 FLuc -6%.
For CCCCC(=O)N1CCN(c2nc3c(C)c(C)ccc3s2)CC1 the results were TDP1 cell CPT inconclusive, LDHA block 1 and TDP1 cell noCPT 18µM*.
For O=C(Nc1nnc(-c2ccccc2Cl)o1)c1cccnc1 the results were TDP1 cell CPT inconclusive, LDHA block -1, TDP1 cell noCPT inconclusive, RORg inh 0.89µM*, IL1B secr inh 11 and Gal4-VP16 FLuc 1.3µM*.
Screening COC(=O)[C@@]12C[C@@H](CC(=O)N3CCCCC3)C(=O)N(Cc3ccco3)C1=CCC(C)(C)C2 returned TDP1 cell CPT 23µM*, LDHA block 1, TDP1 cell noCPT inconclusive and IL1B secr inh -2.
COc1ccc(-c2nnc(NC(=O)c3cc(Cl)ccc3Cl)o2)cc1 was read as TDP1 cell CPT 16µM*, LDHA block -8, TDP1 cell noCPT inconclusive, RORg inh 1.1µM*, IL1B secr inh 30 and Gal4-VP16 FLuc 1.4µM*.
O=C(/C=C/c1ccc(Br)cc1)NC1CCCC1 was read as LDHA block -7.
For Cc1cc(C)cc(NS(=O)(=O)c2c(C)[nH]c(C)c2C(=O)N2CCCC2)c1 the results were LDHA block 2.
O=C(c1cccs1)N1CCCc2cc(NS(=O)(=O)c3ccc(F)cc3F)ccc21 was read as TDP1 cell CPT 21µM*, LDHA block -7 and TDP1 cell noCPT 9.2µM*.
For CCOC(=O)c1c(NC(=O)CN2CCc3ccccc32)sc(C(C)=O)c1C the results were LDHA block 8.
O=C(Nc1nc2ccccc2[nH]1)c1ccc([N+](=O)[O-])cc1 was read as TDP1 cell CPT -1%, LDHA block -8, TDP1 cell noCPT 0%, RORg inh 3.2µM*, IL1B secr inh -9 and Gal4-VP16 FLuc inconclusive.
Screening O=C1c2cccc3cc([N+](=O)[O-])cc(c23)C(=O)N1CC1CCCO1 (stereo unspecified) returned TDP1 cell CPT 7.3µM*, LDHA block 10, TDP1 cell noCPT 6.5µM*, RORg inh -13%, IL1B secr inh -72* and Gal4-VP16 FLuc 2%.
Screening CC(C)(C)c1ccc(OCC(=O)NNC(=O)CCc2ccccc2)cc1 returned TDP1 cell CPT 1%, LDHA block -3, TDP1 cell noCPT -10%, RORg inh 1%, IL1B secr inh 19 and Gal4-VP16 FLuc -11%.
For C[C@@H]1CN([C@H](C)CO)C(=O)c2cc(NC(=O)Nc3cccc4ccccc34)ccc2O[C@H]1CN(C)Cc1ccc(C(F)(F)F)cc1 the results were TDP1 cell CPT 10µM*, LDHA block 10, TDP1 cell noCPT 8.2µM* and IL1B secr inh 15.
Screening CN=c1scc(C)n1/N=C/c1cc(Br)c(O)c(OC)c1 returned TDP1 cell CPT inconclusive, LDHA block -3, TDP1 cell noCPT 16µM*, RORg inh 12%, IL1B secr inh 11 and Gal4-VP16 FLuc -5%.
For Cc1cc(NC(=O)CCCSc2nc(-c3ccco3)cc(C(F)(F)F)n2)n(-c2ccccc2)n1 the results were TDP1 cell CPT inconclusive, LDHA block 2, TDP1 cell noCPT 21µM*, RORg inh 3%, IL1B secr inh -27 and Gal4-VP16 FLuc -12%.
CCOC(=O)c1nnn(CC(=O)N2N=C(c3ccccc3)CC2c2ccccc2)c1C(=O)OCC (stereo unspecified) was read as TDP1 cell CPT inconclusive, LDHA block -8, TDP1 cell noCPT 18µM*, RORg inh 13µM*, IL1B secr inh 21 and Gal4-VP16 FLuc -19%.
NC(=O)CC(NC(=O)Cc1ccc(Br)cc1)c1ccc(NC2CCCCCC2)c([N+](=O)[O-])c1 (stereo unspecified) was read as TDP1 cell CPT 18µM*, LDHA block -5, TDP1 cell noCPT inconclusive, RORg inh -9%, IL1B secr inh inconclusive and Gal4-VP16 FLuc 0%.
CCC(C)NC(=O)Cn1c(=O)c2c(ncn2C2CCCC2)n(Cc2ccccc2)c1=O (stereo unspecified) was read as LDHA block 0.
CCCc1n(CC(O)COC2CCCCC2)c2ccccc2[n+]1C (stereo unspecified) was read as TDP1 cell CPT 7.3µM*, LDHA block -17, TDP1 cell noCPT 3.7µM*, RORg inh -2%, IL1B secr inh -10 and Gal4-VP16 FLuc -1%.
Screening ClCc1cc2ccccc2nc1Cl returned TDP1 cell CPT 10µM*, LDHA block -7, TDP1 cell noCPT 8.2µM*, RORg inh -5%, IL1B secr inh 0 and Gal4-VP16 FLuc -18%.
`CCCOc1c(OC)cccc1C1CC(=O)Nc2cc3c(cc21)OCCO3` (stereo unspecified) gave TDP1 cell CPT inconclusive, LDHA block -2, TDP1 cell noCPT 13µM*, RORg inh 27%, IL1B secr inh 28 and Gal4-VP16 FLuc -15%.
